Only some compounds are listed: those with a hit (about 11% of all), similar ones and a draw of the others.
HttQ103 aggreg = inhibitors of mutant huntingtin aggregate formation in PC12 cells; Potency, µM (series often up to 46.1 µM), without a hit: at the top dose activity change, negative = inhibition, actives largely listed as inhibitors; PC12 HttQ103-GFP aggregates, Acumen cytometry, 40 h; AID 1688; 220,000 compounds, 1.1% hits; further: potency means the concentration at half of the fitted maximal effect; on the % scale 0 is the no-effect control and ±100 the full control effect; nearly all actives have a fitted effect of over 60% in size
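Steps: seed 1500 PC12 HTTQ103-GFP cells/well; add tebufenozide, 100 nM final; add compound titration; add ATPLite reagent; quantify GFP aggregates by laser scanning cytometry.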
PNC assembly inh = inhibitors of perinucleolar compartment assembly. PC3M PTB-GFP, PNC prevalence imaging, 16 h; active compounds read low. activity change (PNC), negative = inhibition, % at 10 µM. 140,000 compounds, 3.1% hits. AID 2417;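 active means readout at or below -70, meaning at least 70% loss of cells showing the perinucleolar compartment, a nuclear body marking cancer cells; inconclusive means readout between -30 and a set limit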;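 further: plate controls were DMSO wells for no effect and camptothecin positive control wells for full effect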
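PC3M cells stably expressing PTB-GFP, 750–1000 cells/well, treated 16 h at 37 °C with compound (23 nl of library stock), in duplicate. After paraformaldehyde fixation and Hoechst stain, imaged at 20x; PNC prevalence scored by image analysis.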
CBFb-RUNX1 inh = blocks binding between human CBF-beta and RUNX1 | 230,000 tested, under 10 active | Potency, µM (titrated, usually from 59.8 µM), for inactives: at the highest dose activity, negative = inhibition, usual class: inhibitors | AlphaScreen CBFb-His/RUNX1-biotin binding, biochemical | Q01196+Q13951; further: % of control where 0% means no effect
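Room-temperature protein-protein interaction test with 30 nM each of His-tagged CBF-beta and biotinylated RUNX1, 15 min with compound, then 90 min with nickel plus streptavidin beads. Signal read in AlphaScreen mode.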
HTT ATP protect = cytoprotection in Huntington HTT-Q103 PC12 cell model; Potency, µM (titrated, usually from 56.4 µM), without a hit: cytoprotection (ATP increase), most hits filed as activators; PC12 HTT-Q103 induced, cytoprotection, ATP luminescence, 40 h; 230,000 compounds, 0.14% hits; further: potency means the concentration at half of the fitted maximal effect; % of control where 0% means no effect; nearly all actives have a fitted effect of over 45% in size
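Compounds added alongside 100 nM tebufenozide, which induces toxic Q103 huntingtin exon 1-GFP in stable PC12 cells; surviving cells quantified by luminescent ATP measurement. Medium: phenol red-free DMEM, 5% equine and 5% calf serum.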
ALDH1A1 inh = inhibitors of human aldehyde dehydrogenase 1A1; P00352; Purified ALDH1A1, NADH fluorescence, propionaldehyde substrate; Potency, µM (titrated, usually from 75.3 µM), without a hit: at the highest dose activity, negative = inhibition, actives largely listed as inhibitors; 220,000 compounds, 7.3% hits; AID 1030; active means well fitted inhibition curve with a large enough effect, not every such curve was filed as active; inconclusive means small, poorly fitted or top-dose-only effect, or another doubt; inactive means no such curve, though single readings can be large or run the other way;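 further: potency means the concentration at half of the fitted maximal effect; plate controls were no enzyme wells and a reference inhibitor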
Target sequence (P00352 whole entry, looked up): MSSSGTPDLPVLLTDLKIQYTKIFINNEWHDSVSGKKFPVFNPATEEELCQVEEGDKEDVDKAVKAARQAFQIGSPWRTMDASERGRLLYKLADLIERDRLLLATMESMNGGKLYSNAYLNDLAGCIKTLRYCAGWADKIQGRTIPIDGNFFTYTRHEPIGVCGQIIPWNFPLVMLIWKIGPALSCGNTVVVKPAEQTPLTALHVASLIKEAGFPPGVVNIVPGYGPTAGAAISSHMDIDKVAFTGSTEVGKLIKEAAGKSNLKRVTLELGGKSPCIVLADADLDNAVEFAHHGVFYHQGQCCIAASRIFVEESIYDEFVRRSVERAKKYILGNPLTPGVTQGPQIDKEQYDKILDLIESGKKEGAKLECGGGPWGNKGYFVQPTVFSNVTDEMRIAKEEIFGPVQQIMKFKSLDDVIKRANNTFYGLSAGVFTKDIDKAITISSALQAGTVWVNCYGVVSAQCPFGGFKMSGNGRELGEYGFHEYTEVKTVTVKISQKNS
HPGD block = HPGD (human) dehydrogenase inhibition. P15428. 150,000 compounds, 4.3% hits. purified HPGD, NADH fluorescence kinetic, PGE2 substrate. Potency, µM, for the others: at the top dose activity change, negative = inhibition, actives largely listed as inhibitors. AID 894; active means well fitted inhibition curve with a large enough effect, not every such curve was filed as active; inconclusive means small, poorly fitted or top-dose-only effect, or another doubt; inactive means no such curve, though single readings can be large or run the other way; further: potency means the concentration at half of the fitted maximal effect; on the % scale 0 is the no-effect control and ±100 the full control effect
Target sequence (P15428 whole entry, looked up): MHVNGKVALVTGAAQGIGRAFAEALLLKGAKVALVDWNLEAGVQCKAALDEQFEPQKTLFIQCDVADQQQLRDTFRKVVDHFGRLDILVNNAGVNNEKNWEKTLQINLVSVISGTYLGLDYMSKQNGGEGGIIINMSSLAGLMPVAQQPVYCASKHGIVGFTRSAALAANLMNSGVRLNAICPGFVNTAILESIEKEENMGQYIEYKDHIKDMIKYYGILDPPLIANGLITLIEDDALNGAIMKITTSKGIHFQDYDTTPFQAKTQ
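20 nM HPGD preincubated 15 min at room temperature with compound in 50 mM Tris-HCl pH 8, 0.01% Tween 20. Started with 1 mM NAD+ and 30 uM prostaglandin E2; NADH fluorescence (360/450 nm) read 5 times over 30-s intervals, last minus first.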
An asterisk follows results filed as active; ? = inconclusive; nt = no result shown; [ ] = remark or other dose. Unless noted, the call rests on the fitted dose curve; in most records, active means well fitted curve in the direction sought with a large enough effect; inconclusive means small, poorly fitted or top-dose-only effect, or another doubt; inactive means no such curve, though single readings can be large; an effect the other way counts as inactive or inconclusive.

SMILES	HttQ103 aggreg	PNC assembly inh	CBFb-RUNX1 inh	HTT ATP protect	ALDH1A1 inh	HPGD block
COC(=O)c1sc(NC(=O)CSc2nnnn2-c2cccc(OC)c2)nc1C	?	31	3%	-15%[1.9 µM]	-2%	-15%
COc1cc(C2SCCS2)cc(Br)c1Oc1ncccc1[N+](=O)[O-]	4%[9.22 µM]	nt	?	-1%[10 µM]	?	nt
O=S(=O)(/N=C(/Nc1ccc(F)cc1F)c1ccccc1)c1ccc(Br)cc1	-10%	-99*	0%	30%[10 µM]	17%	-8%
CCC1CCCCN1C(=O)CSc1nnc(CNC(=O)COc2ccc(Cl)cc2)o1 (centres undefined)	10%	-15	-3%	-31%	7.1µM*	-11%
O=C(CN1CCCCCC1)N1c2ccccc2C=Cc2ccccc21	-9%	-106*	7%	13%	-6%	-7%
Cc1cccc(NC(=S)NNC(=O)c2csc(C(C)C)c2)c1	-3%	?	3%	12%[10 µM]	13µM*	-12%
O=C(Cc1ccc(S(=O)(=O)N2CCCC2)s1)Nc1nc2c(s1)CCCC2	5%	-17	-20%	5%[10 µM]	10µM*	-22%
Cn1c(=S)[nH]c2scc(-c3cccs3)c2c1=O	?	nt	-19%	-31%	22µM*	nt
Cc1cc(-n2c(C)cc(C(=O)CCl)c2C)no1	?	nt	4%	-42%	1µM*	nt
Cc1ccc(C(=O)O/N=C\c2ccc(N3CCCCC3)c([N+](=O)[O-])c2)cc1	-15%	?	-22%	-18%	1.4µM*	-16%
Cc1c(C)c(C)c(CC2(C)CSC2)c(CC2(C)CSC2)c1C	nt	nt	nt	11%[10 µM]	1%[13.5 µM]	-1%
N=C(N)c1ccc2cc(OC(=O)c3ccc(N=C(N)N)cc3)ccc2c1	3%	nt	-1%	-17%	22µM*	nt
COC(=O)c1ccc2c(=O)[nH]c(CSc3nc(C)cs3)nc2c1	?	nt	8%	nt	24µM*	nt
CCOc1ccc(C(C)NC(=S)NC2CCCCC2)cc1OCC (centres undefined)	?	nt	?	-7%	4%	nt
CCOC(=O)Cn1c(=N)n(CCOc2cccc(C)c2)c2ccccc21	-23%	-97*	5%	42%[10 µM]	6%	-1%
CC1=NN(c2ccc(C(=O)O)cc2)C(=O)/C1=C\c1ccc(OC(=O)c2cccs2)cc1	11%	nt	-13%	-27%	2.2µM*	nt
O=C(c1ccccc1Cl)N1CCNCC1	9%[9.22 µM]	22	-1%	1%	3%	-9%
Nc1nc(NCc2ccco2)nc(N2CCCC2)c1[N+](=O)[O-]	14%[9.22 µM]	nt	?	17%[10 µM]	4µM*	nt
Cc1cc2oc(=O)cc(CSc3nc(N)cc(N)n3)c2cc1C(C)C	4%[9.22 µM]	?	-8%	2%	18µM*	-27%
Cc1[nH]c2ccccc2c1C(=O)CN1C(=O)NC(C)(c2ccc(Cl)cc2Cl)C1=O (centres undefined)	5%	?	-5%	1%[10 µM]	?	-26%
CC(C)(C)N1C(=O)[C@@H]2[C@H]3C(=CC[C@H]2C1=O)C(=O)[C@H]1O[C@H]1[C@H]3O	nt	nt	5%[13.1 µM]	5.6µM*	?	nt
CC1=NNC(=O)C1CCC(=O)N/N=C/C(Br)=C/c1ccccc1 (centres undefined)	-1%	-115*	0%	-3%[10 µM]	?	nt
Cc1ccccc1NC(=S)N/N=C/C(C)c1ccccc1 (centres undefined)	-1%	nt	-8%	4.5µM*	?	nt
COc1ccc(CN=C2NN=C(c3cccc(OC)c3)CS2)cc1	3%	nt	?	1%[10 µM]	8.9µM*	nt
COc1ccc(-[n+]2c(C)cc(/C=C3\Sc4ccccc4N3C)cc2C)cc1	1.1µM*	nt	-4%	nt	?	nt
SMILES	HttQ103 aggreg	PNC assembly inh	CBFb-RUNX1 inh	HTT ATP protect	ALDH1A1 inh	HPGD block
O=C(CN1CCc2ccccc21)Nc1ccc2c(c1)OCO2	-12%	17	-8%	-31%[10 µM]	13µM*	-7%
Cc1nc2ccccc2nc(C)c1=NOCc1cccc(Cl)c1	15%[9.22 µM]	nt	7%	8%[10 µM]	3%	nt
CC(C)C1=NN2C(=N)CC(=O)N=C2S1	18%	25	0%	-41%	0%	-7%
O=C(NCCN1CCCCC1)c1ccc(I)cc1	nt	nt	15%	-50%	2%	-3%
CC(=O)N1CCC(N(CCN2CCOCC2)C(=S)Nc2ccccc2C)CC1	4%	-112*	1%	-7%[10 µM]	7%	-3%
Cc1ccc(N2C(=O)[C@@H]3C(c4ccc(F)cc4)=NO[C@@H]3C2=O)cc1	7%	-95*	2%	9%[0.074 µM]	7%	-3%
CCCN1CCC(=O)N(C(CSc2ccc(Br)cc2)c2ccccc2)CC1 (centres undefined)	nt	nt	-6%	nt	nt	nt
O=C(NCCc1ccccc1)C1CCC(CNS(=O)(=O)c2cccs2)CC1 (centres undefined)	-13%	nt	14%	?	4µM*	nt
COCCn1c(=O)c(-c2ccc(F)cc2)nc2cncnc21	nt	nt	nt	2%	-9%	-15%
COc1cccc(-c2nnc3n2N=C(c2c(OC)cccc2OC)CS3)c1	nt	nt	2%	nt	nt	nt
Cn1cnnc1Sc1nc([N+](=O)[O-])nn1C	-13%[9.22 µM]	nt	6%	-13%[10 µM]	10%	nt
CCOC(=O)c1c(C)cccc1OCC(N)=O	4%	-100*	4%	-21%[10 µM]	-5%	-9%
CC(C)NC(=O)Nc1ccc(Br)cc1Cl	-15%[9.22 µM]	nt	-2%	-2%[10 µM]	4%	nt
S=C(NCCSCc1ccc(Cl)cc1Cl)Nc1ccccc1	?	68	2%	24%	-3%	-27%
CN(C)c1nc(NS(=O)(=O)c2ccc(Cl)cc2)nc(N(C)C)n1	7%	-121*	0%	3%[10 µM]	2%	-2%
Cc1ccc(C(=O)N2CCCC2)cc1Br	-9%	-4	1%	5%	12%	20µM*
COc1ccc(NC(=O)/C(=C/c2ccc3c(c2)OCO3)NC(C)=O)cc1	?	-28	-24%	30%[10 µM]	4%	-19%
N[C@H](C(=O)O)C1C(C(=O)O)C1C(=O)O (some centres undefined)	nt	nt	?	-43%	?	nt
COc1ccc(NC(=O)c2ccc(-c3ccc([N+](=O)[O-])cc3)o2)cc1OC	2%	22	-19%	-1%[10 µM]	-10%	-27%
C=CCn1c(O)c(N=O)c2ccccc21	5%[9.22 µM]	nt	-4%	7%[10 µM]	nt	nt

Assay outcomes: PubChem BioAssay, National Center for Advancing Translational Sciences (NCATS)
